Only some compounds are listed: those with a hit (about 10% of all), similar ones and a draw of the others.
MmCpn inh – Inhibitors of TCP-1 ring complex (TRiC) of Methanococcus maripaludis (MmCpn): qHTS | Potency, µM (doses to about 76.9 µM), most hits filed as inhibitors | purified Mm-Cpn ATPase, ADP Transcreener TR-FRET | Chaperonin Mm-Cpn (Methanococcus maripaludis) | AID 504842, 2011 | 330,000 compounds, 0.031% hits; further: nearly all actives have a fitted effect of over 80% in size
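ATPase read-out: TR-FRET ADP immunoassay (anti-ADP Eu cryptate vs ADP-d2), ex 320 nm, em 590/665 nm; signal drops as ADP forms. Enzyme 25 nM, ATP 10 uM, 30 min at 37°C after 10 min compound preincubation.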
G9a block – qHTS Assay for Inhibitors of Histone Lysine Methyltransferase G9a; Histone-lysine N-methyltransferase EHMT2 (Homo sapiens), Q96KQ7; G9a H3K9 monomethylation, AlphaScreen, 2 h; Potency, µM (series often up to 102 µM), actives largely listed as inhibitors; 350,000 compounds, 8.8% hits; AID 504332, 2011; further: nearly all actives have a fitted effect of over 75% in size
Target sequence (Q96KQ7 913-1193 limits assumed): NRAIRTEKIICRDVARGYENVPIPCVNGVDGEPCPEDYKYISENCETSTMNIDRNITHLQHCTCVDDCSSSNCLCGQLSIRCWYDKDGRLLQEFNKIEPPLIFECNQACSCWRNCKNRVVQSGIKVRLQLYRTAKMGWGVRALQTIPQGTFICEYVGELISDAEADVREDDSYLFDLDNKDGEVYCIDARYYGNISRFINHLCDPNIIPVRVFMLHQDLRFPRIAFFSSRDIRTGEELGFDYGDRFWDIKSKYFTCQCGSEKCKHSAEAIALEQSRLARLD
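Compounds were preincubated with 20 nM G9a for 15 min, after which biotinylated H3K9 peptide (500 nM) and SAM (20 uM) started a 2 h room-temperature reaction. Monomethylated product was quantified by antibody-based AlphaScreen chemiluminescence.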
CCT modulator – High-Throughput Screening for Modulators of Cytosolic Chaperonin Activity; purified chaperonin ATPase assay, HTRF ADP detection, 30 min; activity change, % (test concentration not listed), hits read low; 360,000 compounds, 0.3% hits; in the data active means activity change below about -30%
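First, chaperonin was dispensed at 40 nM or 20 nM final depending on batch activity. Next, compounds were pinned at 76 uM and ATP added at 10 uM. After 30 min at 37 °C, ADP detection reagents ran 30 min at ambient temperature.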
PLK1 PBD inh – qHTS for Inhibitors of PLK1-PDB (polo-like kinase 1 - polo-box domain): Primary Screen; Potency, µM, hits mostly inhibitors; 360,000 compounds, 2.8% hits; Plk1 PBD binding of FITC phosphopeptide, fluorescence polarization; further: series mostly up to about 57 µM; nearly all actives have a fitted effect of over 65% in size
VDR inhibitor – Inhibitors of the vitamin D receptor (VDR): qHTS. Vitamin D3 receptor (Homo sapiens), P11473. VDR-SRC2-3 peptide fluorescence polarization, 2 h. Potency, µM, usual class: inhibitors. 400,000 compounds, 0.93% hits
Target sequence (P11473 whole entry, looked up): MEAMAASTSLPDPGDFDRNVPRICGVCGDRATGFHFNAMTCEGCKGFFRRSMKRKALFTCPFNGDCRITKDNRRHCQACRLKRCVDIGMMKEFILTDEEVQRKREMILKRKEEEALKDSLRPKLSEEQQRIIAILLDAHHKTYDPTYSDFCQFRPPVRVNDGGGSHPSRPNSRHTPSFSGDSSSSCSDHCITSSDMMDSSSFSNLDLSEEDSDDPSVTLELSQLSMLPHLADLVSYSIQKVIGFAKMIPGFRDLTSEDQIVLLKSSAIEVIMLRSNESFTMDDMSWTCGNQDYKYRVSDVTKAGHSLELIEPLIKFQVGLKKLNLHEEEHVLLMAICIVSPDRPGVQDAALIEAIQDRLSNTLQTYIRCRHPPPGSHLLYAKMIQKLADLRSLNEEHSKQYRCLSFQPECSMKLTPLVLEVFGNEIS
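The screen uses fluorescence polarization to detect compounds that interfere with recruitment of the SRC2-3 coactivator peptide to VDR; plates are read after 2 h at room temperature.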
Sfp PPTase inh – qHTS Assay for Inhibitors of Bacillus subtilis Sfp phosphopantetheinyl transferase (PPTase) | Biochemical Sfp PPTase activity, qHTS | Potency, µM, usual class: inhibitors | AID 1490, 2009 | 310,000 compounds, 3.5% hits | 4'-phosphopantetheinyl transferase ffp (Bacillus subtilis), Q9F4F7;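 further: the enzyme is Sfp with the accession as filed and its product quenches rhodamine fluorescence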
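Fluorescence-quenching assay with 15 nM Sfp, 5 uM rhodamine-CoA and 12.5 uM BHQ-2-labelled ybbR peptide in pH 7.6 Hepes/MgCl2 buffer. Enzyme was pre-incubated with compound for 15 min at room temperature. Rate was taken from the 30-min fluorescence change (525/598 nm).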
Each line names hits and unclear results; the compound was inactive in the other large screens; ! = not confirmed by another sample. Unless noted, the call rests on the fitted dose curve; in most records, active means well fitted curve in the direction sought with a large enough effect; inconclusive means small, poorly fitted or top-dose-only effect, or another doubt; inactive means no such curve, though single readings can be large; an effect the other way counts as inactive or inconclusive.

O=c1c2sc3ccccc3c2n(Cc2ccccc2F)c(=O)n1Cc1ccccc1	none (no result: MmCpn inh, CCT modulator, PLK1 PBD inh, Sfp PPTase inh)
Cc1ccc(S(=O)(=O)NN=C2CC3CCC2(C)C3(C)C)cc1 (stereo not given)	none (no result: MmCpn inh, G9a block, Sfp PPTase inh)
CCOC(=O)NC(Nc1sc2c(c1C(N)=O)CCCC2)(C(=O)OCC)C(F)(F)F (stereo not given)	G9a block 12.6µM, PLK1 PBD inh inconclusive, Sfp PPTase inh 35.5µM
CSc1ccc(N/N=C(/C#N)S(=O)(=O)C(C)(C)C)cc1	G9a block 50µM, PLK1 PBD inh 21µM
COC(=O)COC(=O)c1ccccc1NC(=O)c1ccccc1	none
COc1cc(-c2csc(CCn3nc(C)cc3C)n2)cc(OC)c1OC	G9a block 31.6µM, PLK1 PBD inh inconclusive, VDR inhibitor inconclusive
Cc1ccc(O)c(N=CC2=C(O)c3ccccc3C2=O)c1	G9a block 32µM, PLK1 PBD inh inconclusive
COc1ccc2cc(/C(C)=N/NC(=S)Nc3cc(S(=O)(=O)N4CCOCC4)ccc3N3CCOCC3)ccc2c1	none (no result: CCT modulator, PLK1 PBD inh, VDR inhibitor)
COc1ccc(OC)c(C2CC(=O)N3CN(c4ccccc4)CSC3=C2C#N)c1 (stereo not given)	G9a block 1.4µM, PLK1 PBD inh 27µM, VDR inhibitor 20µM, Sfp PPTase inh 4.5µM
O=C1CSC(=Nc2ccccc2)N1Cc1ccccc1	none
O=C(c1cc(C(F)(F)F)cc(C(F)(F)F)c1)N1CCC[C@@]2(CCN(c3ccccc3)C2)C1	VDR inhibitor inconclusive (no result: MmCpn inh, CCT modulator, PLK1 PBD inh)
CCc1ccccc1NC(=O)C1CCN(S(=O)(=O)c2ccc3[nH]c(=O)ccc3c2)CC1	none (no result: MmCpn inh, CCT modulator, PLK1 PBD inh, Sfp PPTase inh)
CCN(CC)c1ccc(NC(=O)COC(=O)Cc2ccsc2)cc1	G9a block 2.82µM (no result: Sfp PPTase inh)
CN(C)CCN(C(=O)c1cccc(Cl)c1)c1nc2c(Cl)cccc2s1	G9a block 44.7µM
Cc1sc2ncnc(Nc3ccccc3)c2c1C	PLK1 PBD inh 26.7µM
COCCNC(=S)NNc1ccc(Cl)c(C(=O)O)c1	G9a block 18µM, PLK1 PBD inh 27µM, Sfp PPTase inh 4µM
CNC(C)C#Cc1ccc2c(=O)c3c(OC)cccc3oc2c1 (stereo not given)	none (no result: G9a block, CCT modulator, PLK1 PBD inh, VDR inhibitor)
COc1ccc(CNc2cc(C)ccc2C)c(OC)c1OC	G9a block inconclusive
CN(C)c1ccc(CNC(=O)c2ccc3nc(CCc4ccccc4)oc3c2)cc1	none (no result: MmCpn inh, CCT modulator, PLK1 PBD inh, Sfp PPTase inh)
CCOC(=O)C1CCCCN1Cc1ccc(F)c(Br)c1 (stereo not given)	G9a block 22.4µM, Sfp PPTase inh 63.1µM
Cc1cccc(NC(=O)CSc2nc3c(sc4ccccc43)c(=O)n2CCCC(=O)NC2CCCC2)c1	none (no result: MmCpn inh, CCT modulator, PLK1 PBD inh, Sfp PPTase inh)
CCN(CC)S(=O)(=O)c1ccc(O)c(NC(=O)c2cc(-c3cc(OC)c(OC)c(OC)c3)nc3ccccc23)c1	G9a block 7.94µM, PLK1 PBD inh 18.9µM, Sfp PPTase inh 44.7µM
C[N+](C)(C)CCOP(=O)(O)OP(=O)([O-])OC[C@H]1O[C@@H](n2ccc(N)nc2=O)[C@H](O)[C@@H]1O	G9a block 10µM!
Cc1cc(C)c(Cn2c3ccccc3c3cnn(CC(=O)NC4CCC(C)CC4)c(=O)c32)c(C)c1 (stereo not given)	none (no result: MmCpn inh, CCT modulator, PLK1 PBD inh, Sfp PPTase inh)
COc1cc2nc(N3CCN(C(=O)C4COc5ccccc5O4)CC3)nc(N)c2cc1OC (stereo not given)	Sfp PPTase inh 56µM
S=c1[nH]nc(-c2cccs2)n1/N=C/c1c(Cl)cccc1Cl	G9a block 1.26µM, PLK1 PBD inh 6.7µM, VDR inhibitor inconclusive
Cc1ccc(NC(=S)NCc2ccc3c(c2)cc(C)n3C)c(C)c1	PLK1 PBD inh 19µM, VDR inhibitor inconclusive
COc1ccc(-c2cc(C(=O)OCC(=O)c3ccc(C)cc3)c3cccc(Cl)c3n2)cc1	none (no result: MmCpn inh, CCT modulator, PLK1 PBD inh, Sfp PPTase inh)
O=C(CN1CCN(Cc2ccccc2)CC1)NNC(=O)c1ccc(Cl)cc1	G9a block 50µM (no result: Sfp PPTase inh)
Cc1noc(C)c1COc1ccccc1C(=O)N1CCN(S(=O)(=O)c2cccc(Cl)c2)CC1	VDR inhibitor inconclusive (no result: Sfp PPTase inh)
COC(=O)C1Cc2c([nH]c3ccccc23)CN1 (stereo not given)	G9a block 40µM
CC[C@H](C)[C@H](NC(=O)[C@H](CCC(=O)O)NC(=O)[C@@H](N)CO)C(=O)N[C@@H](CCC(N)=O)C(=O)N[C@@H](CC(C)C)C(=O)N[C@@H](CCSC)C(=O)N[C@@H](Cc1cnc[nH]1)C(=O)N[C@@H](CC(N)=O)C(=O)N[C@@H](CC(C)C)C(=O)NCC(=O)N[C@@H](CCCCN)C(=O)N[C@@H](Cc1cnc[nH]1)C(=O)N[C@@H](CC(C)C)C(=O)N[C@@H](C)C(=O)N[C@@H](CO)C(=O)N[C@H](C(=O)N[C@@H](CCC(=O)O)C(=O)N[C@@H](CCCNC(=N)N)C(=O)N[C@@H](CCSC)C(=O)N[C@@H](CCC(N)=O)C(=O)N[C@@H](Cc1c[nH]c2ccccc12)C(=O)N[C@@H](CC(C)C)C(=O)N[C@@H](CCCNC(=N)N)C(=O)N[C@@H](CCCCN)C(=O)N[C@@H](CCCCN)C(=O)N[C@@H](CC(C)C)C(=O)N[C@@H](CCC(N)=O)C(=O)N[C@@H](CC(=O)O)C(=O)N[C@H](C(=O)N[C@@H](Cc1cnc[nH]1)C(=O)N[C@@H](CC(N)=O)C(=O)N[C@@H](Cc1ccccc1)C(=O)O)C(C)C)C(C)C	none (no result: MmCpn inh, G9a block, CCT modulator, PLK1 PBD inh)
COC(=O)c1c(N)n(-c2ccc(N3CCOCC3)cc2)c2nc3ccccc3nc12	G9a block 10µM (no result: CCT modulator, PLK1 PBD inh, VDR inhibitor)
Cc1nc2ccccc2nc1-c1ccc([N+](=O)[O-])cc1	none (no result: MmCpn inh, G9a block, Sfp PPTase inh)
CN(CC(=O)Nc1ccc(Cl)c(C(F)(F)F)c1)C(=O)C1CC(=O)N(c2ccc3c(c2)OCCO3)C1 (stereo not given)	none (no result: MmCpn inh, G9a block, VDR inhibitor, Sfp PPTase inh)
Cn1c(CCNC(=O)c2ccco2)nc2cc(NC(=O)c3ccccc3)ccc21	none
COc1cccc(OC)c1-c1nn2c(-c3n[nH]c4c3CCC4)nnc2s1	none (no result: MmCpn inh, G9a block, CCT modulator, PLK1 PBD inh, Sfp PPTase inh)
Cc1ccc(CNC(=O)CN(c2ccc(Cl)cc2Cl)S(=O)(=O)c2ccccc2)cc1	none (no result: MmCpn inh, CCT modulator, PLK1 PBD inh, Sfp PPTase inh)
O=C(NCCS(=O)(=O)N1CCN(c2cccc(Cl)c2)CC1)C(c1ccccc1)c1ccccc1	none (no result: MmCpn inh, CCT modulator, PLK1 PBD inh, Sfp PPTase inh)
Cn1c(CCNC(=O)c2ccco2)nc2cc(NC(=O)c3ccco3)ccc21	G9a block 14µM
CCOC(=O)C1=C(C)N=c2s/c(=C\c3ccc(OCC(=O)O)cc3)c(=O)n2C1c1ccccc1OC (stereo not given)	VDR inhibitor inconclusive
COC(=O)CSc1nnc(C)c(=O)[nH]1	none
O=C1c2ccccc2C(=O)c2c(Nc3ccc(CCO)cc3)ccc(O)c21	G9a block 3.5µM, VDR inhibitor inconclusive, Sfp PPTase inh inconclusive
CC(=O)c1c(C)nc(-c2ccc(Cl)cc2)nc1NC(=O)C(C)C	CCT modulator -74
Cc1c(C(=O)N(Cc2ccccc2)C(C)C)oc2ccc(S(=O)(=O)N3CCOCC3)cc12	PLK1 PBD inh 30µM
CCCn1c(N)c(C(=O)CN(C)CC(=O)Nc2cc(C)ccc2C)c(=O)[nH]c1=O	G9a block 50.1µM (no result: Sfp PPTase inh)
COc1ccc(C)cc1NCc1cccc(OC)c1OC	G9a block 7.9µM
O=C(/C=C/c1ccco1)N1CCN(S(=O)(=O)c2cccc([N+](=O)[O-])c2)CC1	none (no result: G9a block, Sfp PPTase inh)
COc1cccc(-c2cc(N(C)Cc3ccco3)ncn2)c1	VDR inhibitor 45µM (no result: MmCpn inh, CCT modulator, PLK1 PBD inh)
COc1ccc(C(C[N+](=O)[O-])c2c(C)cc3ccccn23)c(OC)c1 (stereo not given)	G9a block 40µM
Cn1c(-c2ccccc2)c(C(=O)CCl)c2ccccc21	MmCpn inh inconclusive, PLK1 PBD inh inconclusive, VDR inhibitor 71µM
O=C(O)CCCn1cc(NC(=O)c2cccc(F)c2)cn1	none
COc1ccccc1NC(=O)c1ccc(N2CC3CC(C2)c2cccc(=O)n2C3)c(NC(=O)c2ccncc2)c1 (stereo not given)	G9a block 16µM
